Screens as filed in PubChem BioAssay.
PTHR1 agonist: qHTS for PTHR1 Agonists: Primary Screen; Parathyroid hormone/parathyroid hormone-related peptide receptor (Homo sapiens), Q03431; HEK293 GP2 PTHR1 cells, GloSensor cAMP luminescence, 1 h; Potency, µM (titrated, usually from 115 µM), for inactives: at the top dose activation, actives largely listed as activators; 410,000 compounds, 0.075% hits; AID 743266, 2014; note: potency is the fitted concentration of half-maximal effect; nearly all actives have a fitted effect of over 55% in size
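HEK-293-derived GP2 cells expressing PTHR1 and a GloSensor cAMP reporter, 3,000/well, plated overnight, given luciferin plus IBMX (each 0.5 mM as added) for 1 h at 37 °C, then compound for 1 h at 37 °C. Luminescence was read after 15 min at room temperature.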
HEK293 tox: qHTS of GLP-1 Receptor Inverse Agonists: Cytotox Screen; HEK293 cAMP-luciferase reporter cells, luminescence, 24 h; Potency, µM (doses to about 38.3 µM), for inactives: at the highest dose activity change, negative = inhibition, hits mostly inhibitors; 410,000 compounds, 0.13% hits; AID 624418, 2012;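 note: loss of luciferase light is scored as toxicity; potency is the fitted concentration of half-maximal effect; % is set by controls: 0 for no effect and ±100 for the full control effect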
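Seeding density was 200 cells/uL; after overnight-length (12 h) culture, 23 nL compounds went on for 24 h at 37 °C. Readout used a luciferase detection reagent, luminescence taken after 12 min at room temperature.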
TSHR antag: Antagonists of the Thyroid Stimulating Hormone Receptor: HTS campaign; AID 504810, 2011; 330,000 compounds, 0.2% hits; Thyrotropin receptor (Homo sapiens), P16473; activity change, negative = inhibition, % at 11.5 µM; TSHR-expressing cells, TSH-stimulated cAMP HTRF, 2 h; hits give low values;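 active = activity change below a set negative limit, meaning inhibition stronger than a set level, cut at about -70% in these data; inconclusive = activity change between two set negative limits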; note: % is set by controls: 0 for no effect and ±100 for the full control effect
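Antagonism was scored as loss of TSH-driven cAMP in TSHR cells, stimulated with 4nM TSH (EC80) for 2 hours at 37 deg C and detected by homogeneous HTRF competition immunoassay.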
GLP-1R inv ag: qHTS of GLP-1 Receptor Inverse Agonists (Inhibition Mode). 410,000 compounds, 1.6% hits. HEK293 GLP-1R CRE-luciferase, luminescence, 24 h; GLP-1R form is constitutively active. Potency, µM (doses to about 38.3 µM), inactives show at the highest dose activity change, negative = inhibition, usual class: inhibitors. Glucagon-like peptide 1 receptor (Homo sapiens), P43220; note: potency is the fitted concentration of half-maximal effect; % is set by controls: 0 for no effect and ±100 for the full control effect; nearly all actives have a fitted effect of over 55% in size
Target sequence (P43220 whole entry, looked up): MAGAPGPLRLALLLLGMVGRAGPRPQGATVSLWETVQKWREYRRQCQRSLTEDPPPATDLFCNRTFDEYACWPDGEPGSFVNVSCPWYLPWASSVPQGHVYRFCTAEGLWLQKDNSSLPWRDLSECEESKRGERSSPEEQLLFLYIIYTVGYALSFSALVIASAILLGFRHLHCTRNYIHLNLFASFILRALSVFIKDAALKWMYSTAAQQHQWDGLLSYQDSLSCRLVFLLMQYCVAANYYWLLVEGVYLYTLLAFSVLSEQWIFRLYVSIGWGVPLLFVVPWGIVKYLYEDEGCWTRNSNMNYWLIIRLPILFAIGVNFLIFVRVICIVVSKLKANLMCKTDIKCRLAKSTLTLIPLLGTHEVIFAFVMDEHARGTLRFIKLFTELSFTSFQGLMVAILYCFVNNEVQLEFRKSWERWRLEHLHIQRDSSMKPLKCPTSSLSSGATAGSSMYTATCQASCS
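GLP-1R inverse agonism mode: basal reporter luminescence in engineered HEK293 cells measured after one day of compound exposure at 37 deg C, with a 12 min room-temperature detection step.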
GLP-1R agonist: qHTS of GLP-1 Receptor Agonists; Glucagon-like peptide 1 receptor (Homo sapiens), P43220; HEK293 GLP-1R CRE-luciferase, luminescence, 4-6 h; cells express a hypersensitive GLP-1R form; Potency, µM (doses to about 45.6 µM), inactives show top-dose activation, usual class: activators; 380,000 compounds, 0.007% hits; note: potency is the fitted concentration of half-maximal effect; % of control where 0% means no effect
* marks the source's active call; other numbers are inactive results; i = inactive; ? = inconclusive; . = not tested or not shown; ! = not confirmed by another sample; [ ] = remark or other dose. Hits are enriched below; roughly 1.8% of the tested compounds scored in any of these assays. Unless noted, calls come from the whole dose curve; as a rule, active = well fitted curve in the direction sought with a large enough effect; inconclusive = small, poorly fitted or top-dose-only effect, or another doubt; inactive = no such curve, though single readings can be large; an effect the other way counts as inactive or inconclusive.

SMILES	PTHR1 agonist	HEK293 tox	TSHR antag	GLP-1R inv ag	GLP-1R agonist
Cn1c(SCC(=O)N2CCN(c3ccccc3)CC2)nnc1-c1c[nH]c2ccccc12	-2.2%	-10.6%	-24.3	?	-1.5%
Cc1ccc(-c2noc(CN(C(=O)CCCCCN3C(=O)c4ccccc4C3=O)C(C)C)n2)cc1	-74.3%[57.5 µM]	-7.0%	-22.0	6.31µM*	3.4%
CCC(C(=O)Nc1ccccc1F)n1nc(C)c2c(C)n(-c3ccccc3)nc2c1=O (centres undefined)	i	-20.3%	6.2	?	4.6%
CCNc1ccc(Br)cc(C(=O)/C=C/c2ccc(Cl)cc2)c1=O	-30.3%	-13.3%	-6.6	2.82µM*	0.1%
Cc1ccc(CN(Cc2ccco2)C(=O)c2ccc(Cl)cc2Cl)cc1	-27.1%	8.3%	.	12.6µM*	.
COC(=O)c1ccc(/C=C2/SC(=S)N(CCCC(=O)Nc3ccc(O)cc3)C2=O)cc1	i	?	-16.7	7.94µM*	-2.0%
COc1ccc(CCNC(=O)c2cc(=O)[nH]c3ccc(S(=O)(=O)N4CCCCC4)cc23)cc1OC	-17.1%	-3.8%	.	12.8%	.
CCOC(=O)c1ccc(NC(=O)CC2Nc3cc(C)c(C)cc3NC2=O)cc1 (centres undefined)	-39.1%	-22.2%	.	?	.
O=C(C(Cc1ccccc1)N1C(=O)c2ccccc2C1=O)N1c2ccccc2CCc2ccccc21 (centres undefined)	i	6.2%	5.0	12.6µM*	-1.2%
Cc1cc(NC(=O)CC(CN(C)S(=O)(=O)c2ccccc2)c2ccccc2)no1 (centres undefined)	-83.3%	-5.4%	-2.1	10µM*	-7.4%
CCOc1ccccc1NC(=O)C1CCCN(S(=O)(=O)c2cccs2)C1 (centres undefined)	-42.0%	-1.3%	.	-19.7%	3.3%
COc1cccc(OCC(=O)N(Cc2nc(-c3ccc(Cl)cc3)no2)C(C)C)c1	-91.5%	2.4%	-6.1	?	7.3%
Cc1oc2c(c1C(=O)c1ccccc1)C(=O)C(=O)c1ccccc1-2	-12.1%	?	?	4.47µM*	-50.5%
COc1ccnc(CSC(N)=Nc2cccc(C(F)(F)F)c2)c1	-16.1%	14.4%	5.5	11.2µM*	12.2%
CC(C)CNC(=O)c1nn(Cc2ccccc2)c(=O)c2ccccc12	i	-7.2%	-6.5	?	13.8%
CCN(CC)CCCNC(=O)CCC(=O)NNc1nc2ccccc2c2nc(C)nn12	-13.9%	7.94µM*!	8.4	-6.5%	-6.3%
CC[C@H]1OC(=O)C[C@@H](O)[C@H](C)[C@@H](O[C@@H]2O[C@H](C)C[C@H](N(C)C)[C@@H]2O)[C@@H](CC=O)C[C@@H](C)C(=O)/C=C\[C@]2(C)O[C@H]2[C@@H]1C	.	.	.	.	-4.1%
Cc1cccc(COC[C@H](Cc2ccccc2)N2CCN(C(=O)c3ccc(C(F)(F)F)cc3)CCC2=O)c1	-39.0%	-29.2%	.	?	5.2%
CC(C)(C)Cc1c(-c2ccc(F)cc2)nc2ccc(Cl)cn12	-49.5%	?	.	5.62µM*	-5.4%
CCOc1ccc(NC(=O)N(Cc2cn(CC)c3ccccc23)C2CCCCCC2)cc1	-23.6%	-30.0%	.	11.2µM*	.
O=C(CNC(=O)c1ccco1)N=Nc1c(O)[nH]c2ccc([N+](=O)[O-])cc12	14.9%	?	-11.9	6.9%	8.0%
CC(C)OC(=O)OCOP(=O)(CO[C@H](C)Cn1cnc2c(N)ncnc21)OCOC(=O)OC(C)C	.	.	.	.	10.2%
CCOc1ccc(CNC(=O)C2=Cc3cccc(OC)c3OC2)cc1	-4.5%	-6.5%	.	12.7%	.
CCOc1ccc(/C=N/NC(=O)Cc2csc(Nc3cccc(C(F)(F)F)c3)n2)c(OCC)c1	-0.6%[57.5 µM]	-21.0%	0.7	?	-5.0%
Cc1ccc(S(=O)(=O)N(C)c2ccc(C(=O)NCC(c3ccco3)N3CCCC3)cc2)cc1 (centres undefined)	-30.1%	7.5%	.	?	10.6%
CC1OC(CC(=O)O)CC2=C1C(=O)c1c(O)cccc1C2=O (centres undefined)	-43.8%	0.891µM*	.	?	-27.9%
COc1ccccc1NC(=O)Cc1csc(NC(=S)Nc2ccc(C)cc2)n1	i	3.16µM*	-28.8	-14.8%	0.5%
Cc1ccc(NC(=O)c2cc(S(=O)(=O)NC3CCCCC3)ccc2F)cc1Cl	-9.7%	-32.0%	.	7.94µM*	.
